According to PubChem BioAssay (NCI):
This is part of a sample that, as a whole, favours compounds with a hit. Of some 79,000 tested, about 15% had one in any assay. Calls of active or inactive are those of the source. Cut-off read from the data, not from the text of the source: active = growth inhibition above about 70%; inactive = the rest.

Assays:
[1] = NCI Yeast Anticancer Drug Screen. Data for the rad52 strain (AID 147);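 note: 0% = growth of vehicle-treated control cultures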; details: S. cerevisiae rad52 mutant growth inhibition, hits give high values
Method in brief: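 Here a repair-compromised yeast strain receives each compound; its growth is then quantified and normalised to vehicle-only controls.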

[2] = NCI Yeast Anticancer Drug Screen. Data for the wt1 strain (AID 149);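 note: 0% = growth of vehicle-treated wt1 cultures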; details: S. cerevisiae wt1 strain (SPY 50644) growth inhibition, hits give high values
Method in brief: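 wt1 yeast, compound-treated; % growth inhibition vs vehicle control.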

[3] = NCI Yeast Anticancer Drug Screen. Data for the mgt1 strain (AID 153); details: S. cerevisiae mgt1 mutant growth inhibition, hits give high values
Method in brief: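 Measured: inhibition of mgt1 yeast growth by compound, normalized to vehicle-treated cultures.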

[4] = NCI Yeast Anticancer Drug Screen. Data for the rad50 strain (AID 155);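 note: 0% = growth of vehicle-only cultures of the same strain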; details: S. cerevisiae rad50 strain growth inhibition, hits give high values
Method in brief: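 Genetically altered yeast (DNA repair pathway); compound treatment; growth inhibition vs vehicle ctrl.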

[5] = NCI Yeast Anticancer Drug Screen. Data for the mec2-1 strain (AID 157); details: S. cerevisiae mec2-1 strain, hits give high values
Method in brief: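 Using mec2-1 yeast: add compound, measure growth, express inhibition versus vehicle-treated cultures.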

[6] = NCI Yeast Anticancer Drug Screen. Data for the rad14 strain (AID 159);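 note: 0% = growth of vehicle-treated control cultures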; details: S. cerevisiae rad14 strain growth inhibition, hits give high values
Method in brief: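 Test compounds were applied to a repair-deficient yeast strain. Its growth was then compared with that of cultures given vehicle alone, and inhibition was expressed relative to those controls.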

[7] = NCI Yeast Anticancer Drug Screen. Data for the sgs1 mgt1 strain (AID 161);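 note: 0% = growth of cultures given vehicle only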; details: S. cerevisiae sgs1 mgt1 strain, hits give high values
Method in brief: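 Growth of a repair-deficient yeast mutant was monitored after compound treatment and expressed as inhibition relative to vehicle-treated cultures.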

[8] = NCI Yeast Anticancer Drug Screen. Data for the CLN2oe strain (AID 163);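 note: 0% = growth of vehicle-only control cultures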; details: S. cerevisiae CLN2oe strain, hits give high values
Method in brief: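 Whole-cell yeast growth assay. A strain engineered for altered cell-cycle control received compound, and inhibition relative to vehicle-treated cultures was recorded.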

[9] = NCI Yeast Anticancer Drug Screen. Data for the cln2 rad14 strain (AID 165);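 note: 0% = growth equal to vehicle treated cultures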; details: S. cerevisiae cln2 rad14 strain, hits give high values
Method in brief: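 Yeast strain cln2 rad14, bearing defects in cell cycle control and DNA repair, serves as the test system; values reflect growth inhibition compared with vehicle.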

[10] = NCI Yeast Anticancer Drug Screen. Data for the bub3 strain (AID 167); details: S. cerevisiae bub3 mutant strain, hits give high values
Method in brief: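 Yeast carrying a defined mutation is treated with each compound, and growth is compared with that of vehicle-exposed cells to give inhibition.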

[11] = NCI Yeast Anticancer Drug Screen. Data for the wt2 strain (AID 169);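 note: 0% = growth of vehicle-treated yeast cultures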; details: S. cerevisiae wt2 strain growth inhibition, hits give high values
Method in brief: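 Treated yeast vs. vehicle-treated yeast: growth inhibition determined.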

[12] = NCI Yeast Anticancer Drug Screen. Data for the mlh1 strain (AID 171);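 note: 0% = growth of vehicle-treated control cultures of the same strain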; details: S. cerevisiae mlh1 strain growth inhibition, hits give high values
Method in brief: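 A yeast strain with a defined genetic lesion serves as the test organism. Cultures receive compound or vehicle, and growth is measured.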

[13] = NCI Yeast Anticancer Drug Screen. Data for the sgs1 strain (AID 173);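 note: 0% = growth of vehicle-only control cultures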; details: S. cerevisiae sgs1 mutant, hits give high values
Method in brief: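 A genetically defined yeast mutant is incubated with the test compound, and its growth is compared to that of the same strain given vehicle.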

[14] = NCI Yeast Anticancer Drug Screen. Data for the mlh1 rad18 strain (AID 175); details: S. cerevisiae mlh1 rad18 strain growth inhibition, hits give high values
Method in brief: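 Steps: expose repair-defective yeast to compound; measure growth; express inhibition against vehicle-treated controls.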

[15] = NCI Yeast Anticancer Drug Screen. Data for the rad50EPP+ strain (AID 151);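 note: 0% = growth of vehicle-treated control cultures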; details: S. cerevisiae rad50 mutant strain, hits give high values
Method in brief: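 Read-out is yeast growth inhibition relative to vehicle; cells used were the rad50EPP+ strain.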

[16] = NCI Yeast Anticancer Drug Screen. Data for the rad18 strain (AID 177); details: S. cerevisiae rad18 mutant growth inhibition, hits give high values
Method in brief: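 Measured value is growth inhibition of a yeast strain bearing a DNA repair alteration, referenced to vehicle-treated cells.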

[17] = at 5.0 µM (retest, dose inferred, filed as 0.5)
[18] = at 50.0 µM (retest, dose inferred, filed as 5.0)

Measured: growth inhibition

c1ccc(Cc2cc(-c3ccccc3)n[nH]2)cc1
inactive: [1]; at 1.2 µM -7% | [1]; at 3.7 µM -5% | [1]; at 11.0 µM -12% | [1]; at 33.0 µM 0% | [1]; at 100.0 µM 59% | [2]; at 1.2 µM -6% | [2]; at 3.7 µM -10% | [2]; at 11.0 µM -15% | [2]; at 33.0 µM -16% | [2]; at 100.0 µM 44% | [3]; at 1.2 µM -4% | [3]; at 3.7 µM -8% | [3]; at 11.0 µM -11% | [3]; at 33.0 µM 8% | [3]; at 100.0 µM 50% | [4]; at 1.2 µM -10% | [4]; at 3.7 µM -19% | [4]; [17] -136% | [4]; at 11.0 µM 7% | [4]; at 33.0 µM 5% | [4]; [18] 31% | [4]; at 100.0 µM 60% | [5]; at 1.2 µM 2% | [5]; at 3.7 µM -4% | [5]; [17] -51% | [5]; at 11.0 µM -23% | [5]; at 33.0 µM -11% | [5]; [18] -13% | [5]; at 100.0 µM 43% | [6]; at 1.2 µM -3% | [6]; at 3.7 µM -4% | [6]; at 11.0 µM -7% | [6]; at 33.0 µM 6% | [6]; at 100.0 µM 58% | [7]; [17] -64% | [7]; [18] 46% | [8]; at 1.2 µM -8% | [8]; at 3.7 µM -8% | [8]; at 11.0 µM -14% | [8]; at 33.0 µM 0% | [8]; at 100.0 µM 55% | [9]; [17] -72% | [9]; [18] -13% | [10]; at 1.2 µM -15% | [10]; at 3.7 µM -5% | [10]; [17] -59% | [10]; at 11.0 µM 9% | [10]; at 33.0 µM 37% | [10]; [18] 62% | [11]; at 1.2 µM -3% | [11]; at 3.7 µM -4% | [11]; at 11.0 µM -7% | [11]; at 33.0 µM 10% | [11]; at 100.0 µM 52% | [12]; at 1.2 µM 4% | [12]; at 3.7 µM -12% | [12]; at 11.0 µM -11% | [12]; at 33.0 µM 5% | [12]; at 100.0 µM 55% | [13]; at 1.2 µM -3% | [13]; at 3.7 µM -11% | [13]; at 11.0 µM -5% | [13]; at 33.0 µM 27% | [13]; at 100.0 µM 69% | [14]; [17] -125% | [14]; [18] 9%
active: [4]; at 50.0 µM 97% | [5]; at 50.0 µM 97% | [7]; at 50.0 µM 89.8% | [9]; at 50.0 µM 70.4% | [10]; at 50.0 µM 93.8% | [10]; at 100.0 µM 80% | [14]; at 50.0 µM 96.8%

CC(=O)OC1CC2C(C)(C)C(=O)C=C[C@]2(C)C2CCC3(C)C(=CCC3[C@H](CO)C[C@H](O)C(=O)C(C)(C)O)[C@]12C (stereo partly drawn)
inactive: [1]; at 1.2 µM -7% | [1]; at 3.7 µM -4% | [1]; at 11.0 µM -3% | [1]; at 33.0 µM 11% | [15]; at 1.2 µM -34% | [15]; at 3.7 µM -35% | [15]; at 11.0 µM -39% | [15]; at 33.0 µM -39% | [15]; at 100.0 µM -31% | [3]; at 1.2 µM -26% | [3]; at 3.7 µM -34% | [3]; at 11.0 µM 53% | [4]; at 1.2 µM -5% | [4]; at 3.7 µM -18% | [4]; [17] -14% | [4]; at 11.0 µM -16% | [4]; at 33.0 µM 6% | [4]; [18] 23% | [4]; at 50.0 µM 44.9% | [4]; at 100.0 µM 62% | [5]; at 1.2 µM -56% | [5]; at 3.7 µM -56% | [5]; [17] -10% | [5]; at 11.0 µM -77% | [5]; at 33.0 µM -40% | [5]; [18] 12% | [5]; at 50.0 µM 42.8% | [5]; at 100.0 µM 53% | [6]; at 1.2 µM -42% | [6]; at 3.7 µM -46% | [6]; at 11.0 µM -29% | [6]; at 33.0 µM -5% | [7]; [17] 35% | [8]; at 1.2 µM -41% | [8]; at 3.7 µM -14% | [8]; at 11.0 µM -7% | [8]; at 33.0 µM 0% | [9]; [17] 32% | [9]; [18] 43% | [9]; at 50.0 µM 26.6% | [10]; at 1.2 µM -24% | [10]; at 3.7 µM -35% | [10]; [17] 13% | [10]; at 11.0 µM -41% | [10]; at 33.0 µM -29% | [10]; [18] 50% | [10]; at 50.0 µM 38.1% | [11]; at 1.2 µM -32% | [11]; at 3.7 µM -18% | [11]; at 11.0 µM 50% | [12]; at 1.2 µM -35% | [12]; at 3.7 µM -23% | [12]; at 11.0 µM 39% | [13]; at 1.2 µM -34% | [13]; at 3.7 µM -5% | [13]; at 11.0 µM 60% | [16]; at 1.2 µM -21% | [16]; at 3.7 µM -21% | [16]; at 11.0 µM -17% | [16]; at 33.0 µM 3%
active: [1]; at 100.0 µM 81% | [3]; at 33.0 µM 90% | [3]; at 100.0 µM 94% | [6]; at 100.0 µM 77% | [7]; [18] 93% | [7]; at 50.0 µM 88.8% | [8]; at 100.0 µM 82% | [10]; at 100.0 µM 78% | [11]; at 33.0 µM 86% | [11]; at 100.0 µM 95% | [12]; at 33.0 µM 86% | [12]; at 100.0 µM 92% | [13]; at 33.0 µM 87% | [13]; at 100.0 µM 93% | [16]; at 100.0 µM 74%

Cc1cc(S(=O)(=O)Nc2nnc3cnc4ccccc4n23)c(S)cc1Cl
active: [10]; [18] 70%
inactive: [1]; at 1.2 µM -1% | [1]; at 3.7 µM 0% | [1]; at 11.0 µM 4% | [1]; at 33.0 µM 17% | [1]; at 100.0 µM 43% | [2]; at 1.2 µM -1% | [2]; at 3.7 µM -3% | [2]; at 11.0 µM 4% | [2]; at 33.0 µM 11% | [2]; at 100.0 µM 28% | [3]; at 1.2 µM -2% | [3]; at 3.7 µM -2% | [3]; at 11.0 µM -1% | [3]; at 33.0 µM 26% | [3]; at 100.0 µM 34% | [4]; at 1.2 µM 0% | [4]; at 3.7 µM 0% | [4]; [17] -3% | [4]; at 11.0 µM 2% | [4]; at 33.0 µM 12% | [4]; [18] 60% | [4]; at 50.0 µM -14.9% | [4]; at 100.0 µM 37% | [5]; at 1.2 µM -1% | [5]; at 3.7 µM 0% | [5]; [17] 2% | [5]; at 11.0 µM 6% | [5]; at 33.0 µM 19% | [5]; [18] 61% | [5]; at 50.0 µM 1.7% | [5]; at 100.0 µM 54% | [6]; at 1.2 µM -1% | [6]; at 3.7 µM 3% | [6]; at 11.0 µM 9% | [6]; at 33.0 µM 21% | [6]; at 100.0 µM 40% | [7]; [17] -1% | [7]; [18] 47% | [7]; at 50.0 µM -11.9% | [8]; at 1.2 µM 3% | [8]; at 3.7 µM 3% | [8]; at 11.0 µM 16% | [8]; at 33.0 µM 24% | [8]; at 100.0 µM 44% | [9]; [17] 48% | [9]; [18] 54% | [9]; at 50.0 µM 52% | [10]; at 1.2 µM 4% | [10]; at 3.7 µM 1% | [10]; [17] 11% | [10]; at 11.0 µM 2% | [10]; at 33.0 µM 10% | [10]; at 50.0 µM -18.8% | [10]; at 100.0 µM 32% | [11]; at 1.2 µM -1% | [11]; at 3.7 µM -2% | [11]; at 11.0 µM 4% | [11]; at 33.0 µM 14% | [11]; at 100.0 µM 35%
